{
  "source": "the supplement of paper PMC11732987",
  "about": "“Enantioselective OTUD7B fragment discovery through chemoproteomics screening and high-throughput optimisation” (Communications Chemistry, 2025)",
  "experiment_in_all_cases": "log2 ratio of Biotin-Ahx-Ub-VS probe labelling (fragment/DMSO); higher = less target engagement (more negative = stronger competition), active = hit call of the paper (q ≤ 0.05, log2 ratio ≤ -1)",
  "settings_in_all_cases": "compound concentration: 200 uM; treatment time: 3 h",
  "key": {"OTUD6B": {"target": "T1, OTUD6B (UniProt Q8N6M0)", "T1 sequence (whole entry)": "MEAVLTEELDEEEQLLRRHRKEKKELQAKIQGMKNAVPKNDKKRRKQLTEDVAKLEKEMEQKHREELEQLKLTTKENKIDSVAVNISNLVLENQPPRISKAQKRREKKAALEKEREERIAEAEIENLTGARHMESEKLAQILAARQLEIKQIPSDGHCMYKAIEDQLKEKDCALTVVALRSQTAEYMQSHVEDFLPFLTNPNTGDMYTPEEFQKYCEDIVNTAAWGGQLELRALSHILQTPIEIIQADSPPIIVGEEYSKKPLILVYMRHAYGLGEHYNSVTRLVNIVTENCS", "method_in_brief": "(§1)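 Using Biotin-Ahx-Ub-VS at 0.5 µM final for 1 h, DUBs were labelled in HEK293T lysate (495 µg per sample) that had first been treated in triplicate with fragment at 200 µM or vehicle for 3 h. NeutrAvidin enrichment, LysC and trypsin digestion and diaPASEF LC-MS/MS followed. Spectronaut label-free quantities were global-median-normalised. Values are average log2 fragment/vehicle ratios by unpaired t-test, using proteins with ≥2 unique peptides.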"}, "OTUD7B": {"target": "T2, OTUD7B (UniProt Q6GQQ9)", "T2 sequence (whole entry)": "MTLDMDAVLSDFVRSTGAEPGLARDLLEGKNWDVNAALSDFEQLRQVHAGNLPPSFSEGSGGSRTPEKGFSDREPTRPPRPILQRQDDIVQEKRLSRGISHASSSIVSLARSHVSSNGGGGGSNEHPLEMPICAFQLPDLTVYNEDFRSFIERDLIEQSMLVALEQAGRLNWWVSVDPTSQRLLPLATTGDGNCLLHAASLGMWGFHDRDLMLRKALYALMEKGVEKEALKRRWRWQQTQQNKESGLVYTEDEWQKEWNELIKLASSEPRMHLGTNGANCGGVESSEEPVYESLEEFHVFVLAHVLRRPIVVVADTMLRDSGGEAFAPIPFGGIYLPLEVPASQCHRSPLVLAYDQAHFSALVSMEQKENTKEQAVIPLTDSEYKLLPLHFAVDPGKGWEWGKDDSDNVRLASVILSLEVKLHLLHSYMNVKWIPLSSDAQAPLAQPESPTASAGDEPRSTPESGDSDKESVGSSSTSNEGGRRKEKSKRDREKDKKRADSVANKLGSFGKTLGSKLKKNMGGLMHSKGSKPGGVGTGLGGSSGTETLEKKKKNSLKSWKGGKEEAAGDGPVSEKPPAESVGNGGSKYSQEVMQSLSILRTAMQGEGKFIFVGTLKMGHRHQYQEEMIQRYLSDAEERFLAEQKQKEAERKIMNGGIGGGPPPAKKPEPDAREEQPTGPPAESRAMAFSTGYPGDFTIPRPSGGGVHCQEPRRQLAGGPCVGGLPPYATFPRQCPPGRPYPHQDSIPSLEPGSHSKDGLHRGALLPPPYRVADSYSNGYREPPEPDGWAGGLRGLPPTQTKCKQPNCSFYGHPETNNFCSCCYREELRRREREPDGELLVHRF", "method_in_brief": "as §1"}, "PRPF8": {"target": "PRPF8 (UniProt Q6P2Q9)", "method_in_brief": "as §1"}, "PSMD7": {"target": "T3, PSMD7 (UniProt P51665)", "T3 sequence (whole entry)": "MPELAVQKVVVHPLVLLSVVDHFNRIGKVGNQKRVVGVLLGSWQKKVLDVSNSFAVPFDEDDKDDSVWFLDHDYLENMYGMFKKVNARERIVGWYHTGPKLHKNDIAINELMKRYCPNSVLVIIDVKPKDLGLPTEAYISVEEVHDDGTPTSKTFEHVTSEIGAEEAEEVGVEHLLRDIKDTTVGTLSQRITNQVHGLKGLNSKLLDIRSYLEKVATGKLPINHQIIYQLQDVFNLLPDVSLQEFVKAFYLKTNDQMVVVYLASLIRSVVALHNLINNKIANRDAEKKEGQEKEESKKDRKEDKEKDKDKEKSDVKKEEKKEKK", "method_in_brief": "as §1"}, "UCHL1": {"target": "UCHL1 (UniProt P09936)", "sequence (P09936 whole entry, looked up)": "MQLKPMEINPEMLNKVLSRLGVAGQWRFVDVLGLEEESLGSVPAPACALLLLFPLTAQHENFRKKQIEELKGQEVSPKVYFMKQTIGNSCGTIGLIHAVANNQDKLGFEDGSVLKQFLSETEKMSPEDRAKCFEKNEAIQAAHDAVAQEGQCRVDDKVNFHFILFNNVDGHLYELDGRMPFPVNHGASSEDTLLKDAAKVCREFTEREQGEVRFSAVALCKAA", "method_in_brief": "as §1"}, "UCHL3": {"target": "T4, UCHL3 (UniProt P15374)", "T4 sequence (whole entry)": "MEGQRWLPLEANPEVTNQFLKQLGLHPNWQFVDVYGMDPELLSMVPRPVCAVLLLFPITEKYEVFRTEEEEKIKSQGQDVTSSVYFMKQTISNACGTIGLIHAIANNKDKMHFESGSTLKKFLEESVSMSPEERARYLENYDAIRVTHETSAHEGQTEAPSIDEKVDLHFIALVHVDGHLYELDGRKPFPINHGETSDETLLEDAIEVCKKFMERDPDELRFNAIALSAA", "method_in_brief": "as §1"}, "UCHL5": {"target": "T5, UCHL5 (UniProt Q9Y5K5)", "T5 sequence (whole entry)": "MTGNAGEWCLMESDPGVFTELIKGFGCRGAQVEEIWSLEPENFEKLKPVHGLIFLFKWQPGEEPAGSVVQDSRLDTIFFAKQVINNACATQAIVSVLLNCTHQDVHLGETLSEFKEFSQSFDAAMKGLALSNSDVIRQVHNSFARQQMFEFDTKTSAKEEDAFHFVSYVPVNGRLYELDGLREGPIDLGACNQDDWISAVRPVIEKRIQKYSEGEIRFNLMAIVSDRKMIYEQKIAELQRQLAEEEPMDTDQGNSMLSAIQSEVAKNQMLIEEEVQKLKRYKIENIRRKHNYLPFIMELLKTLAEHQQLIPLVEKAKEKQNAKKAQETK", "method_in_brief": "as §1"}, "USP10": {"target": "USP10 (UniProt Q14694)", "sequence (Q14694 whole entry)": "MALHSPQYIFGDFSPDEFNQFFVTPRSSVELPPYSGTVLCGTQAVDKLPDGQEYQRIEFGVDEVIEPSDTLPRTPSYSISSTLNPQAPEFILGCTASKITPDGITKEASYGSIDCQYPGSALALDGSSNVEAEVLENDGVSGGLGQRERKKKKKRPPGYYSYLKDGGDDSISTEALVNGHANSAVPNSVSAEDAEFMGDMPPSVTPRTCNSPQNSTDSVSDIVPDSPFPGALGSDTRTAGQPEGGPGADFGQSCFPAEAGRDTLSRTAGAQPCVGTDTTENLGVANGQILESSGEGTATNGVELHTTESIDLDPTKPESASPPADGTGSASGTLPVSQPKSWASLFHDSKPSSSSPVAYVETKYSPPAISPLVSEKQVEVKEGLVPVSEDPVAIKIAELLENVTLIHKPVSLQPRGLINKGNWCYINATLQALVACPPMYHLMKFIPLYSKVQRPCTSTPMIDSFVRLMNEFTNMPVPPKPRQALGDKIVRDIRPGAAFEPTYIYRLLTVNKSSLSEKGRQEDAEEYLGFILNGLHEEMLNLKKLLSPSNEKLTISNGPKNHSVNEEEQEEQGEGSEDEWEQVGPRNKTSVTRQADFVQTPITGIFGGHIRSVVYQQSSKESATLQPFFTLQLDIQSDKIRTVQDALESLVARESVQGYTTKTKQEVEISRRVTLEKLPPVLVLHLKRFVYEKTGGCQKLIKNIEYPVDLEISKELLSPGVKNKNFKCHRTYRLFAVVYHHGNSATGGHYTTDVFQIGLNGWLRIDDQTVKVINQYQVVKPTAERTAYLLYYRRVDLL", "method_in_brief": "as §1"}, "USP15": {"target": "T6, USP15 (UniProt Q9Y4E8)", "T6 sequence (whole entry)": "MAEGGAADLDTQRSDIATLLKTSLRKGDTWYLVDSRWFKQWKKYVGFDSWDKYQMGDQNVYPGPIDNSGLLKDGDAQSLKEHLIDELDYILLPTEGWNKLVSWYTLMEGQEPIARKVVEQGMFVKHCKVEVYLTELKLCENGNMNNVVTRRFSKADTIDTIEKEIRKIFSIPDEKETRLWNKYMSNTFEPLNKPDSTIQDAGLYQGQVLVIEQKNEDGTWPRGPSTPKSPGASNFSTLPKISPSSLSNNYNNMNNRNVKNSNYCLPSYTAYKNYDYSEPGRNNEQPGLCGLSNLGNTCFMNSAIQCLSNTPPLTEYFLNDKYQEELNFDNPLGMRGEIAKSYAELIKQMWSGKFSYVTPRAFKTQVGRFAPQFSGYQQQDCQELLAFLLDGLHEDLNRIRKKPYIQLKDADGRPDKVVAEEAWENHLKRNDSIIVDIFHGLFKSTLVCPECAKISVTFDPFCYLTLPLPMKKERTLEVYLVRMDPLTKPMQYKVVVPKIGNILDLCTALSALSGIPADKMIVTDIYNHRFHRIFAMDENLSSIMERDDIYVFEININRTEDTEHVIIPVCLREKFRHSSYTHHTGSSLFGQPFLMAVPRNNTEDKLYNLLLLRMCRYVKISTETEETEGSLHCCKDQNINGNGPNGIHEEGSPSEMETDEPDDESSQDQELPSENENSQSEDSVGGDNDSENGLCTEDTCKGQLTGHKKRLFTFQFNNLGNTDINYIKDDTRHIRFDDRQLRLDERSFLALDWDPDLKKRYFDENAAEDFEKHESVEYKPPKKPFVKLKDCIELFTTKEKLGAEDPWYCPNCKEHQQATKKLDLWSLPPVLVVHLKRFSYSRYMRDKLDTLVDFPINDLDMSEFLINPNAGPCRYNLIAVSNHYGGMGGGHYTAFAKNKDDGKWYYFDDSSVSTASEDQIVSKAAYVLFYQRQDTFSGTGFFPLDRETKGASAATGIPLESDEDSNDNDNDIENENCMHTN", "method_in_brief": "as §1"}, "USP16": {"target": "USP16 (UniProt Q9Y5T5)", "sequence (Q9Y5T5 whole entry, looked up)": "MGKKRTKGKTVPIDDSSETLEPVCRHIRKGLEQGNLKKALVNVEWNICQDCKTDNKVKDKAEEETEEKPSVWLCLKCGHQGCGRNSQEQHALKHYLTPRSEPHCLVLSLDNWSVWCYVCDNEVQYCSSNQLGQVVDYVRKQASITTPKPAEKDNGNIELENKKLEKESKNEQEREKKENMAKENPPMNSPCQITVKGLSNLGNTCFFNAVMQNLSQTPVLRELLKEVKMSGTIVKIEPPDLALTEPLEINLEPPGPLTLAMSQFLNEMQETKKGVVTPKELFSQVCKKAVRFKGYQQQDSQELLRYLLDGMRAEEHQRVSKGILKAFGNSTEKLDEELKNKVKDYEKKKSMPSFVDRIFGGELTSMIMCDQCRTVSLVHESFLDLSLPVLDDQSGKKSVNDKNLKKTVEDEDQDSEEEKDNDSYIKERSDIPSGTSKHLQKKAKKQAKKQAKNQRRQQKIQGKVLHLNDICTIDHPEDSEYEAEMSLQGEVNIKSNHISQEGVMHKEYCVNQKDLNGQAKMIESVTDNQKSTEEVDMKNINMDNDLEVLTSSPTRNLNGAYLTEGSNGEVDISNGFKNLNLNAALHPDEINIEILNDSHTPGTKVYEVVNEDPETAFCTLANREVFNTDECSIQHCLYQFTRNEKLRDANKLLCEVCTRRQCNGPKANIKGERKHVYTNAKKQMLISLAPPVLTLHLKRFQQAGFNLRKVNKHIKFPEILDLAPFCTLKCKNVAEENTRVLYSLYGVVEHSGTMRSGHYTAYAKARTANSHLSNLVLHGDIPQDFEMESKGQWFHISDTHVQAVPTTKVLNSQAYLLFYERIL", "method_in_brief": "as §1"}},
  "note": "Unmarked numbers belong to inactive results.",
  "data": [
    {"smiles": "O=C(CCl)NC1(c2ccc3c(c2)OCCO3)CCCC1", "values": [
      {"measurement": "log2 ratio of Biotin-Ahx-Ub-VS probe labelling", "setting": "OTUD6B", "result": -0.0936},
      {"measurement": "log2 ratio of Biotin-Ahx-Ub-VS probe labelling", "setting": "OTUD7B", "result": -0.638},
      {"measurement": "log2 ratio of Biotin-Ahx-Ub-VS probe labelling", "setting": "PRPF8", "result": -0.154},
      {"measurement": "log2 ratio of Biotin-Ahx-Ub-VS probe labelling", "setting": "PSMD7", "result": -0.208},
      {"measurement": "log2 ratio of Biotin-Ahx-Ub-VS probe labelling", "setting": "UCHL1", "result": "-1.32 (active)"},
      {"measurement": "log2 ratio of Biotin-Ahx-Ub-VS probe labelling", "setting": "UCHL3", "result": -0.106},
      {"measurement": "log2 ratio of Biotin-Ahx-Ub-VS probe labelling", "setting": "UCHL5", "result": -0.537},
      {"measurement": "log2 ratio of Biotin-Ahx-Ub-VS probe labelling", "setting": "USP10", "result": -0.203},
      {"measurement": "log2 ratio of Biotin-Ahx-Ub-VS probe labelling", "setting": "USP15", "result": -0.213},
      {"measurement": "log2 ratio of Biotin-Ahx-Ub-VS probe labelling", "setting": "USP16", "result": -0.316}
    ]}
  ]
}
